According to PubChem BioAssay:
The source made the active and inactive calls.

What follows are compounds tested against Dihydroorotate dehydrogenase (quinone), mitochondrial (Plasmodium falciparum (isolate 3D7)) (UniProt Q08210) (assay: inhibition of P. falciparum DHODH – biochemical, C-terminal His tag, absorbance 600 nm, primary screen (AID 1175;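 also: recombinant parasite enzyme with a five histidine tag at its C terminus; test concentration not given here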)). Conditions: PfDHODH enzyme, DCIP absorbance 600 nm; higher = more signal, called active from +8 up or from −8 down.
Chain of Dihydroorotate dehydrogenase (quinone), mitochondrial (Plasmodium falciparum (isolate 3D7)) (Q08210 whole entry, looked up): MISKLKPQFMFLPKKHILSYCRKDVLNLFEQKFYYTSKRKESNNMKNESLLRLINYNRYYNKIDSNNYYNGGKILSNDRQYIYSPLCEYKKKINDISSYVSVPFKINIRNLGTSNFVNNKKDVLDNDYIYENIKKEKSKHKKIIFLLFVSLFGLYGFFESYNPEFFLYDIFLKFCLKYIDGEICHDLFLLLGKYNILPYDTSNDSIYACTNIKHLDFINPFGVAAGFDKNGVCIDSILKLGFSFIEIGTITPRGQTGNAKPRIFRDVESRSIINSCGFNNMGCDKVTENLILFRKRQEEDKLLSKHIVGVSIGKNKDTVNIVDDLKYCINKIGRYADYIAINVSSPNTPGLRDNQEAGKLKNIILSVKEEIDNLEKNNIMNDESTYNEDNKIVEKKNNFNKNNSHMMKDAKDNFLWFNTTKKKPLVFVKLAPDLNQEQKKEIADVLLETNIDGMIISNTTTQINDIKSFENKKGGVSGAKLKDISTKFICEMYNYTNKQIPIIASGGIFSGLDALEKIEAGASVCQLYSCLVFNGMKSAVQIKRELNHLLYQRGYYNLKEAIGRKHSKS

Composite z-score, inactive:
C[C@]1(C(=O)NCc2ccccc2)c2ccccc2C(=O)N(Cc2ccc(OC(F)(F)F)cc2)[C@H]1c1ccc(CO)cc1 -0.482, O=C1O[C@@H](c2ccccc2)[C@@H](c2ccccc2)N2[C@@H](c3ccc(O)cc3)[C@]3(C(=O)Nc4ccc(C#CC5=CCCCC5)cc43)[C@@H](C(=O)O)[C@H]12 -2.56, O=C(O)[C@@]1(Cc2ccccc2)N=C(c2ccc(OCCCO)cc2)O[C@H]1c1ccccc1 1.22, NC(=O)NCC#Cc1ccc2c(c1)[C@]1(C(=O)N2)[C@H](C(=O)N2CCCCCCC2)[C@H]2C(=O)O[C@H](c3ccccc3)[C@H](c3ccccc3)N2[C@@H]1c1ccc(OCCO)cc1 0.835, CC(C)C[C@@H]1NC(=O)[C@H]2C[C@@H](C(=O)NCCCCCNC(=O)CS)[C@@H](c3cccc(OCCO)c3)N2C1=O 0.0225, COC(=O)[C@@]1(Cc2ccccc2)[C@H]2c3cc(C(=O)N4CCCC4)n(C)c3C[C@H]2CN1C(=O)c1ccccc1 0.381, Cc1ccc(S[C@]2(C(=O)NCC(C)C)CC(=O)N(Cc3ccccc3)[C@@H]2c2ccc(CO)cc2I)cc1 0.47, COCCOC(=O)N1C(=O)[C@@]2(c3cc(C#CCCO)ccc31)[C@H](c1ccccc1OCCO)N1[C@H](c3ccccc3)[C@H](c3ccccc3)OC(=O)[C@H]1[C@@H]2C(=O)N1CCN(c2ncccn2)CC1 -0.465, CC(c1ccccc1)C(O)C1C=CC2C(=O)NC(=O)C2N1Nc1ccccn1 (centres undefined) 0.865
